Among the data in PubChem BioAssay AID1851 (National Center for Advancing Translational Sciences (NCATS), 2009) are AC50 and activity, negative = inhibition values, retold here.

In all, about 16,000 compounds went through this assay and about 5,800 (36%) were called active. About 23% were inconclusive and are not listed. The call rests on the fitted dose curve; in most records, active means well fitted curve in the direction sought with a large enough effect; inconclusive means small, poorly fitted or top-dose-only effect, or effect the other way; inactive means no such curve, though single readings can be large or run the other way. The list shows a part of the results.
On the % scale 0 is the no-effect control and ±100 the full control effect.

The target of the assay is Cytochrome P450 2C19 (Homo sapiens) (UniProt P33261). Nature of the assay: Cytochrome panel assay with activity outcomes. Conditions: recombinant CYP, pro-luciferin dealkylation, luminescence, p450-cyp2c19; series mostly up to 57.1 µM.
Cytochrome P450 2C19 (Homo sapiens), sequence (P33261 whole entry, looked up): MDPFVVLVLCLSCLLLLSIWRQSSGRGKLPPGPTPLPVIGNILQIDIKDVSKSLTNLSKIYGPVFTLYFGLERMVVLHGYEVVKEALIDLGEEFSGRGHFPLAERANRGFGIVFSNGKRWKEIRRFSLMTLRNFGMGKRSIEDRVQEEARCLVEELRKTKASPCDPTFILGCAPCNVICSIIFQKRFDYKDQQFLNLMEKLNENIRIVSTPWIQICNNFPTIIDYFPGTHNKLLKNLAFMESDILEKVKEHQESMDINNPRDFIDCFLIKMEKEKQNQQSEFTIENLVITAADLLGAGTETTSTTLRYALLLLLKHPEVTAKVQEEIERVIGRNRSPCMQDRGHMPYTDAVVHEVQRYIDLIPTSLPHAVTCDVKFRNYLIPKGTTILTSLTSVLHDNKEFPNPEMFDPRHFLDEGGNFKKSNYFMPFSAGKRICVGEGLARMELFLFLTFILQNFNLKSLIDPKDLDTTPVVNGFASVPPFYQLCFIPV
In general, AC50 refers to the concentration at which the activity in the assay is half-maximal. Take `C/C(=N\OC(=O)c1ccc(F)cc1)c1nccs1`: the AC50 was 17.8 µM (active). With `Cn1c(=O)c(-c2cc(F)cc(F)c2)nc2cnc(N3CCOCC3)nc21`, the AC50 entry is “inactive”. With `CCN1C(=O)/C(=C2\SC(N3CCCCC3)=NC2=O)c2ccccc21`, the concentration at half-maximal activity (AC50) is 14.1 µM (active).

Consider `CCCS(=O)(=O)N1CCCC(C(=O)NCCCN2CCN(c3ccc(F)cc3)CC2)C1` (stereo unspecified), for which the AC50 entry is “inactive”.

For `COc1nc(C)nc(Cl)c1NC1=NCCN1`, the activity, negative = inhibition was -32% [at 25.6 µM] (inactive). With `Cc1ccc(N=Nc2c(N)[nH]n3c(=O)c4c(nc23)CCCC4)cc1`, the AC50 was 25.1 µM (active). Turning to `COc1ccc(C(=O)Nc2cc(Cl)ccc2OC(=O)c2ccc(OC)cc2)cc1`, the AC50 was 3.55 µM (active).

`Cc1cc(C(=O)N[C@@H](c2ccccc2)[C@]2(C)C[C@H]2[C@@H](C)C(=O)Nc2ccc3ccccc3c2)n(C)n1`: the AC50 is 10 µM (active). Turning to `Cc1noc(C)c1C(=O)N1CCC2(CCN(C(=O)Nc3ccccc3)CC2)CC1`, the AC50 result was “inactive”. Turning to `COc1cc(C(=O)NC(=S)Nc2cccc(-c3cc4ccccc4oc3=O)c2)cc(OC)c1OC`, the AC50 is 5.01 µM (active). Turning to `C=CCNc1sc(C(=O)c2ccc(C)cc2)c(N)c1C#N`, the AC50 is 7.08 µM (active). Consider `O=C(O)c1ccc(C(=O)O)c(C(=O)O)c1.[NH-][C@@H]1CCCC[C@@H]1[NH-].[Pt]`, for which the activity, negative = inhibition was -17.9% [at 11.4 µM] (inactive). For `c1cncc(-c2cc(-c3cc(-c4cccnc4)n[nH]3)[nH]n2)c1`, the activity, negative = inhibition is -4.18% [at 11.4 µM] (inactive).

Regarding `CCOC(=O)c1c(C)c(C)n2c1NC(=O)C2`, the activity, negative = inhibition was 1.54% [at 11.4 µM] (inactive). For the molecule `COc1cc(C(=O)NCCC(C)C)c([N+](=O)[O-])cc1OC`, the AC50 result is “inactive”.

For the molecule `Nc1ccc(S(=O)(=O)c2ccc(NC(=O)c3cccnc3)cc2)cc1`, the activity, negative = inhibition is 3.12% [at 11.4 µM] (inactive). Take `COc1ccc(C(=O)O/N=C/c2ccc(S(=O)c3ccc(Cl)cc3)nc2)cc1` (stereo unspecified): the AC50 was 14.1 µM (active).

Turning to `Cc1cc(Br)ccc1NCc1ccccn1`, the AC50 was 0.251 µM (active).

Consider `COc1cc(/C=C(/NC(=O)c2ccccc2)C(=O)Nc2ccccc2)c([N+](=O)[O-])cc1OC`, for which the AC50 was 15.8 µM (active).

For `COc1ccc(OC)c(C(=O)CN2C(=O)NC(C)(c3ccccc3)C2=O)c1` (stereo unspecified), the AC50 is 0.224 µM (active). Regarding `Cc1ccc(-n2c(-c3ccccc3)cc(=O)nc2C)cc1`, the AC50 entry is “inactive”. As for `Cc1csc(NC(=O)Cc2c[nH]c3ccccc23)n1`, the AC50 is 7.08 µM (active).

As for `Cc1cc(Oc2ccc(-c3ccccc3)cc2)nc(N2CCOCC2)n1`, the AC50 is 14.1 µM (active).

In the case of `Cc1ccc(C(=O)Nc2ccc(Cc3ccncc3)cc2)cc1[N+](=O)[O-]`, the AC50 is 1.12 µM (active). Consider `CCNc1ncc2nc(-c3cc(F)cc(F)c3)c(=O)n(CCOC)c2n1`, for which the AC50 entry was “inactive”.

Turning to `Cc1cccc(C(=O)N2CCN(c3ccc([N+](=O)[O-])c(NCc4ccco4)c3)CC2)c1`, the AC50 was 7.94 µM (active). The same measure, in the same setting: the value for `Oc1cc(O)c2c(c1)O[C@H](c1ccc(O)c(O)c1)[C@H](O)C2` was “inactive”.

In the case of `CCOC(=O)c1ccc(S(=O)(=O)N2CCN(C)CC2)cc1`, the AC50 result is “inactive”. Turning to `Cc1cccc(CNc2nc(-c3ccoc3)nc3ccccc23)c1`, the AC50 was 7.94 µM (active). As for `Cc1ccccc1OCC(=O)N/N=C1\CCOc2c(C)cccc21`, the AC50 result is “inactive”.

As to `CCO/C(C)=N/n1c2nc3ccccc3nc2c2c(=O)n(CC(C)C)c(C)nc21`, the AC50 result is “inactive”.

Turning to `CCC(=O)Nc1ccccc1C(=O)OCC(=O)c1cccc2ccccc12`, the AC50 was 4.47 µM (active). Same read-out and setting: as for `COc1ccc([N+](=O)[O-])cc1NC(=S)NC(NC(=O)Cc1ccc(OC)c(OC)c1)C(Cl)(Cl)Cl` (stereo unspecified), the figure is 0.708 µM (active); as for `N#CCCn1c(=O)c(-c2ccc(Cl)cc2)nc2cnc(Oc3cccc(Cl)c3)nc21`, “inactive”.

Turning to `O=C(NNC(=O)c1ccncc1)c1ccncc1`, the activity, negative = inhibition is 6.77% [at 11.4 µM] (inactive). Consider `O=C(c1cccc(C(F)(F)F)c1)N1CCC(O)(CS(=O)(=O)Cc2ccccc2)CC1`, for which the AC50 is 22.4 µM (active). With `COc1ccccc1NC(=S)NCCc1ccccc1`, the AC50 was 3.16 µM (active). In the case of `CO[C@H]1COC(=O)C/C=C\[C@H](C)COC(=O)[C@@H](C)NC(=O)C/C=C\[C@@H]1C`, the activity, negative = inhibition was -31.5% [at 11.4 µM] (inactive). On to `N#Cc1cc(-c2ccc(Cl)cc2)cnc1Sc1ccccc1`, for which the AC50 is 4.47 µM (active).

For the molecule `CC(=O)c1ccc(N2CCC(c3cc(-c4ccc(Cl)cc4Cl)n[nH]3)CC2)c([N+](=O)[O-])c1`, the AC50 was 0.282 µM (active). For `COC(=O)[C@@]1(Cc2ccccc2)[C@H]2c3cc(C(=O)N4CCCC4)n(CCc4ccccn4)c3C[C@H]2CN1C(=O)c1ccccc1`, the AC50 was 25.1 µM (active).

As to `COc1ccc2c(c1OC)C(=O)O[C@@H]2[C@H]1c2c(cc3c(c2OC)OCO3)CCN1C`, the AC50 was 0.158 µM (active). In the case of `COc1ccc2[nH]cc(CCNc3ccnc(-c4cccc(NS(C)(=O)=O)c4)n3)c2c1`, the AC50 was 10 µM (active).

Regarding `CCN(CC)CC[n+]1ccc2c(C)c3[nH]c4ccc(O)cc4c3c(C)c2c1`, the activity, negative = inhibition is 42.4% [at 11.4 µM] (inactive).

For the molecule `Cc1nn2c(NCC(C)C)c3c(nc2c1-c1ccccc1)CCC3`, the AC50 entry is “inactive”. As for `CCCCCCCCCCCCCCCCCCOC[C@@H](COP(=O)([O-])OCC[N+](C)(C)C)OC`, the AC50 result is “inactive”. For `CC(C)(C)C(=O)NC(=S)NCCc1ccccc1`, the AC50 was 2.51 µM (active).

Take `CC(=O)ON(C(C)=O)S(=O)(=O)c1ccc(Cl)cc1`: the AC50 entry was “inactive”. As for `C=CCN1CCc2cc(O)c(O)cc2[C@H](c2ccccc2)C1`, the AC50 result is “inactive”. Regarding `CS(=O)(=O)N1CCC[C@@]2(CCN(c3ccccc3)C2)C1`, the AC50 is 3.16 µM (active). As to `CCOc1ccc(-c2nn(-c3ccccc3)cc2/C=C(\C#N)S(=O)(=O)c2ccccc2)cc1C`, the AC50 entry is “inactive”. `CCC/C=C(\CCC)C(NS(=O)(=O)c1ccc(C(F)(F)F)cc1)c1ccc(C(=O)OC)cc1` (stereo unspecified): the AC50 is 2.51 µM (active). On to `Fc1ccccc1NC(=S)NCCc1ccccc1`, for which the concentration at half-maximal activity (AC50) was 3.16 µM (active). On to `COc1cc(OC)c(C2C(C(=O)Nc3ccc(C)cc3C)=C(C)Nc3ncnn32)cc1OC` (stereo unspecified), for which the AC50 result was “inactive”. Regarding `N#CCCn1c(=O)c(-c2cccc(C#N)c2)nc2cnc(N3CCOCC3)nc21`, the AC50 entry is “inactive”. On to `N#C/C(=C\N1CCNC1=S)C(=O)c1ccc2ccccc2c1`, for which the activity, negative = inhibition is -10.2% [at 11.4 µM] (inactive). As to `Cc1cccc(NC(=S)NC(=O)CCc2ccccc2)c1`, the AC50 was 5.62 µM (active). Regarding `NC(=O)C[C@H](NC(=O)Cc1ccc(O)cc1O)C(=O)O`, the AC50 result is “inactive”. The same measure, in the same setting: as for `CCS(=O)(=O)N1CCC(C(=O)NCCCOC)CC1`, the entry is “inactive”; as for `COc1cc(OC)cc(C(=O)NC(=S)NCCc2ccccc2)c1`, 2.51 µM (active); as for `Cc1ccccc1-c1ccc2ncnc(NC3CC3)c2c1`, 1.26 µM (active). With `O=C(O)[C@@H](O)[C@@H](O)[C@@H](O)[C@@H](O)C(=O)O` (tested in a mixture with another compound), the activity, negative = inhibition was 9.98% [at 25.6 µM] (inactive). Take `CCCCOC(=S)NC(=O)c1sc2ccccc2c1Cl`: the AC50 is 0.794 µM (active). In the case of `COCc1nnc(NC(=O)CSc2ccc(C)cc2)s1`, the half-maximal activity concentration (AC50) is 3.55 µM (active). Consider `S=C1SCN(CCN2CCOCC2)CN1Cc1ccccc1`, for which the AC50 is 10 µM (active). `Cc1c(NC(=O)/C=C/c2cn(-c3ccccc3)nc2-c2ccc(F)cc2)c(=O)n(-c2ccccc2)n1C`: the AC50 result is “inactive”. Consider `O=C1CN=C(Nc2ccc(Cl)cc2)N1c1ccccc1`, for which the AC50 is 11.2 µM (active).

Take `COc1cc(Br)c(C(C)NC(=O)c2cccc(Br)c2)cc1OC` (stereo unspecified): the AC50 is 2.24 µM (active).

As for `CC1(C)CC2(CC(c3cccs3)c3cc(Cl)c(O)cc3O2)NC(=S)N1` (stereo unspecified), the AC50 is 2.82 µM (active).

`CC(C)=CC(=O)Nc1nnc(C(C)C)s1`: the AC50 is 25.1 µM (active). On the same count and under the same terms, as for `O=C(Cn1cnc([N+](=O)[O-])c1)NCc1ccc(F)cc1`, the entry is “inactive”; as for `COc1ccccc1CNC(=O)CCCn1c(=O)c2ccccc2n(CC(=O)NC2CCCC2)c1=O`, 7.94 µM (active); as for `COc1ccc(-c2cc(CNC(C)=O)on2)cc1`, “inactive”.

Regarding `Cc1ccc2cc3cc(C(=O)N4CCCCC4C)oc3nc2c1` (stereo unspecified), the AC50 was 14.1 µM (active). For the molecule `N[C@H](C(=O)N[C@@H]1C(=O)N2C(C(=O)O)=C(Cl)CS[C@@H]12)c1ccccc1`, the AC50 result was “inactive”. Turning to `O=C(O)c1ccccc1N[C@H](c1ccccc1)c1ccc2cccnc2c1O`, the AC50 is 3.98 µM (active).

Take `CN(N=O)C(=O)N[C@H]1[C@@H](O)[C@H](O)[C@H](CO)O[C@@H]1O`: the activity, negative = inhibition was 16.7% [at 25.6 µM] (inactive). Consider `NC(N)=NC[C@@H]1CCCCCCN1`, for which the activity, negative = inhibition was 23.1% [at 11.4 µM] (inactive). Same read-out and setting: as for `c1ccc([P+](CC[P+](c2ccccc2)(c2ccccc2)c2ccccc2)(c2ccccc2)c2ccccc2)cc1`, the figure is -40.8% [at 11.4 µM] (inactive). Take `O=C1c2ccccc2C(=O)N1Cc1cc(-c2ccccc2Cl)no1`: the AC50 is 10 µM (active). For `CCOC(=O)c1[nH]c(C)c(/C(O)=C2\C(=O)C(=O)N(CCN3CCOCC3)C2c2cccs2)c1C` (stereo unspecified), the AC50 was 8.91 µM (active). Regarding `NC(N)=N[C@@H]1C(O)[C@H](N=C(N)N)[C@@H](O)C(O)[C@H]1O` (stereo partly specified), the activity, negative = inhibition was 12.7% [at 11.4 µM] (inactive). Take `Cn1c(=S)c2[nH]c(SCc3cccnc3)nc2n(C)c1=O`: the activity, negative = inhibition was 23.1% [at 11.4 µM] (inactive).

For `C[C@@H]1CCc2cc(F)cc3c(=O)c(C(=O)O)cn1c23`, the AC50 entry is “inactive”.

Consider `CN(C)c1ncc2ncc(=O)n(CCc3ccccc3)c2n1`, for which the AC50 was 2 µM (active). For `COc1cccc(Cn2c(=O)c(-c3cc(F)cc(F)c3)nc3cnc(N(C)C)nc32)c1`, the AC50 result was “inactive”. Take `Cc1ccccc1C(=O)NNC(=O)c1ccc(F)cc1`: the AC50 result was “inactive”. As to `OC(CN1CCCCC1)CN1CCCCC1`, the AC50 entry is “inactive”. With `COC(=O)C1Cc2c([nH]c3ccccc23)CN1` (stereo unspecified), the AC50 was 3.98 µM (active). Same read-out and setting: as for `CC1(C)CCCN(C(=O)c2coc(=O)c(Br)c2)C1`, the entry is “inactive”. Turning to `N#CCSc1nc2ccc(N3CCCCC3)cc2c(=O)n1Cc1ccccc1`, the AC50 was 7.94 µM (active).
